Results from PubChem BioAssay AID743361 (Molecular Libraries Program, Specialized Chemistry Center, …, 2014).
Values without a mark were called inactive. The source made the active and inactive calls. No rule for the calls is given here.

Assay: cell-free Rh123 fluorescence quenching read-out – biochemical, dry powder samples, uHTS hits, counter-screen for mtPTP inhibitor project, dose response (AID 743361)
Settings: Rhodamine 123 fluorescence quenching counterscreen

| SMILES | IC50 |
| --- | --- |
| O=C(Nc1ccc(Br)cc1)c1cc(C2CC2)on1 | > 100 µM |
| COc1ccc(C(=O)CCN2CCCC(C)C2)cc1 (stereo unspecified) | > 100 µM |
| COc1ccc(Cl)cc1C(=O)Nc1ccc(N(C)C)cc1 | > 100 µM |
| COc1ccc(Cl)cc1C(=O)Nc1ccc(N2CCCCC2)cc1 | > 100 µM |
| O=C(Nc1ccc(OCc2ccccc2)c(Cl)c1)c1cc(-c2cccc(O)c2)on1 | > 100 µM |
| CN1CCN(Cc2ccc(NS(=O)(=O)c3cccc(Cl)c3)cc2)CC1 | > 100 µM |
| CN1CCN(c2ccc(NS(=O)(=O)c3cccc(Cl)c3)cc2)CC1 | > 100 µM |
| O=C(Nc1ccc(CN2CCCCC2)cc1)c1cccc(OCc2ccccc2)c1 | 55.4 µM (active) |
| CCN(CC)c1ccc(NC(=O)c2ccc(OC)c(Cl)c2)cc1 | > 100 µM |
| CCc1ccccc1NC(=O)c1cc(-c2ccccc2)on1 | > 100 µM |
| COc1ccc(Cl)cc1S(=O)(=O)Nc1ccc(CN2CCN(C)CC2)cc1 | > 100 µM |
| O=C(Nc1ccc(CN2CCCCC2)cc1)c1cc(Cl)ccc1O | > 100 µM |
| CCCc1cc(C(=O)Nc2c(F)cc(F)cc2Br)no1 | > 100 µM |
| COc1ccc(Cl)cc1S(=O)(=O)Nc1ccc(N2CCN(C)CC2)cc1 | > 100 µM |
| O=S(=O)(Nc1ccc(CN2CCCCC2)cc1)c1cc(Cl)cc(Cl)c1 | > 100 µM |
| COc1ccc(Cl)cc1C(=O)Nc1ccc(CN2CCCCC2)cc1 | > 100 µM |
